PubChem BioAssay (NCATS)
Inconclusive results are not listed. The source made the active and inactive calls. The call rests on the fitted dose curve; in most records, active means well fitted curve in the direction sought with a large enough effect in the signal ratio; inconclusive means small, poorly fitted or top-dose-only effect, or a change in a side signal; inactive means no such curve, though single readings can be large or run the other way; the % refers to the signal ratio.

Biological target: Tumor necrosis factor (Homo sapiens) (UniProt P01375)
Assay: qHTS assay to identify small molecules that stimulate Tumor Necrosis Factor-alpha (TNF-alpha) secretion (AID 651757)
Settings: Human cells, HTRF 665/615 ratio; series mostly up to 92.2 µM
Text: National Center for Advancing Translational Sciences [NCATS]
NIH Chemical Genomics Center [NCGC]
National Institutes of Environmental Health Sciences [NIEHS]
National Toxicology Program [NTP]
Tumor Necrosis Factor-alpha (TNF-alpha), a secreted cytokine, plays an important role in inflammatory diseases and immune disorders. TNF-alpha, a 17 kDa cytokine, is mainly secreted by activated macrophages and monocytes in response to several inflammatory and immunological stimuli. To study the effect of environmental chemicals on TNF-alpha secretion, a homogeneous TNF-alpha assay was developed using Time Resolved fluorescence (HTRF) technology based on Time Resolved Fluorescent Resonance Energy Transfer (TR-FRET) (Leister et al., Current Chemical Genomics, 5:21-29, 2011). This assay allows measuring TNF-alpha secreted from the cells in a 1536-well plate format.
THP-1 cells were dispensed at 3000 cells/5ul/well in 1536-well white solid plates. After addition of 23 nl of compound, positive controls and DMSO only, the assay plates were incubated at 37 C for 17 hrs, followed by addition of 5 uLof mixture of cryptate labeled and XL665 labeled anti-TNF-alpha antibodies. After the assay plates were incubated at room temperature for 3 hr, the plates were measured by an EnVision plate reader.

Tumor necrosis factor (Homo sapiens), sequence (P01375 whole entry, looked up): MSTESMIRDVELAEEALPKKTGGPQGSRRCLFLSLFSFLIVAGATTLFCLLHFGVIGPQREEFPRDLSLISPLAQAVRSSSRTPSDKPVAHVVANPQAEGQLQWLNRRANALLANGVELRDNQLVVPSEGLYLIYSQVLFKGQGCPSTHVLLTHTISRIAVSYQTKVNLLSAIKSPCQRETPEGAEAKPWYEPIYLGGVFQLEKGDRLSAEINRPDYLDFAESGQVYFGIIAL

Row | SMILES | outcome
1 | CC(=O)Nc1cccc(O)c1 | inactive
2 | FC(F)(F)C(Cl)Br (stereo unspecified) | inactive
3 | CCCCCC(N)=O | inactive
4 | Cc1c(N(C)C)c(=O)n(-c2ccccc2)n1C | inactive
5 | Cc1cc(=O)[nH]c(=S)[nH]1 | inactive
6 | CC1CC(OC(=O)c2ccccc2O)CC(C)(C)C1 (stereo unspecified) | inactive
7 | CC(=O)Nc1ccccc1 | inactive
8 | O=C1C(c2[nH]c3ccccc3c2O)=Nc2ccccc21 | inactive
9 | CCCC(O)C(CC)CO (stereo unspecified) | inactive
10 | O=C1c2cccc(O)c2C(=O)c2c(O)cccc21 | inactive
11 | COc1ccc(O)cc1 | inactive
12 | CCN(CC)C(=O)c1cccc(C)c1 | inactive
13 | CCCCCCCC(=O)OCC(COC(=O)CCCCCCC)OC(=O)CCCCCCC | inactive
14 | CC(=O)NS(=O)(=O)c1ccc(N)cc1 | inactive
15 | O=C(c1ccccc1)C(O)c1ccccc1 (stereo unspecified) | inactive
16 | CCCCOC(=O)c1ccc(N)cc1 | inactive
17 | C=CCNC(N)=S | inactive
18 | CC(=O)Nc1ccc(C(=O)O)cc1 | inactive
19 | O=C(O)CCCCC1CCSS1 (stereo unspecified) | inactive
20 | Cc1cc(C)nc(NS(=O)(=O)c2ccc(N)cc2)n1 | inactive
21 | CC(=O)OCC(COC(C)=O)OC(C)=O | inactive
